Experimental data published in PMC12136788.
The full ranking holds about 24,000 sequences; the median of “enrichment r” is about 0.99, and the highest 2% start at about 3.7. What follows is part of a selection rich in the highest values, with near analogues and random picks from the rest.

T1: UNK ZnF1-3 (human, UniProt Q9C0B0 31-174)
T1 sequence: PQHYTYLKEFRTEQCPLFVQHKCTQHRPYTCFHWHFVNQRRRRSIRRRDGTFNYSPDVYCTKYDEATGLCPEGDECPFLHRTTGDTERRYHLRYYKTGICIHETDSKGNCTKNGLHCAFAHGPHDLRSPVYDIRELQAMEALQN

B1: chr4:144460044:144460045:+_ENSG00000153147_ENST00000283131|hu_mus|hu_hu_hu_mus_False|98_98 (ssRNA)
RNA: GGGAGUUCUACAGUCCGACGAUCACGGUCCAUAGCCUGAAGAUCUACUUGCGGAUUCCAAUCUGAGUCAUAUAAAAUGACUACAUCAGCAGUUGCAAGAUUGAUGCCCAGACCACCAGCACGUGUGCUUAGCAUAAAUACAAACAACAGAGGAUUGAGCAUCA
B2: chr5:64741823:64741824:+_ENSMUSG00000029174_ENSMUST00000119756|mus_mus|motif|central (ssRNA)
RNA: GGGAGUUCUACAGUCCGACGAUCAAUAAAUAUGUCAGACCCCACAGCUACAGGUCCCACACUAGCAAUAACAGGGAAUCGGAAAACUGUGAUUUCCUUAUGAAACAUUUACCUGUGACUUGAAAGGGUAAGCAAAAACCAUACCAACAGAGGAUUGAGCAUCA
B3: chr16:94664741:94664742:+_ENSMUSG00000040785_ENSMUST00000117648|mus_hu|mus_mus_mus_hu_False|1_98 (ssRNA)
RNA: GGGAGUUCUACAGUCCGACGAUCUGGUACUGAUCUUUGCAUUGGAUAUUCAGGAGAAAGGCUGGCCAAGGGUGUAUAUAUGCUGGUGUACUGGGGCAAACCUGGUAACACGUUUAUGUAUGCUGGCGGUGUCUGGGUGCCAAACAACAGAGGAUUGAGCAUCA
B4: chr1:44133529:44133530:+_ENSG00000066135_ENST00000372396|hu_mus|FALSE|FALSE (ssRNA)
RNA: GGGAGUUCUACAGUCCGACGAUCGAACUCGGCUGCUUCCGGUGUGGGCAGAGUGUGGUCAAUAACCAUGCUGUCCUUCCCAGCUUUCCAAAGUUUGUAGCGUUCCGGCUGGAACCUCCUCACGAACACGUCCAUGGAGAUCUUCAACAGAGGAUUGAGCAUCA
B5: chr10:75008345:75008346:-_ENSG00000213551_ENST00000372950|hu_hu|motif|central (ssRNA)
RNA: GGGAGUUCUACAGUCCGACGAUCCUAUAUCUUAGUCACACACCAGAGUUAAGCCAUCUGUCUUUGCUCAUUUUUCCCUCGGUGGACAACAUAAUAUGUUGGGAAGGGCUUUCCAGGAGGGCAUAACCGGGAGAUGAAUCUUACCAACAGAGGAUUGAGCAUCA
B6: chr1:225611761:225611762:-_ENSG00000143815_ENST00000272163|hu_mus|hu_hu_hu_mus_True|8_88 (ssRNA)
RNA: GGGAGUUCUACAGUCCGACGAUCCCAGGCCAUCGGCCUCUGACCACUUCACCAUCGACAAACUUCCUACUUGGCAUUUUCUAAAAUUAGUCUGGCCGCGCUCCGGCGGGAACUCCAGCCACUCCAGGGAGAAUAGUAGCAGCCCAACAGAGGAUUGAGCAUCA
B7: chr2:179515052:179515053:+_ENSMUSG00000000305_ENSMUST00000000314|mus_hu|FALSE|FALSE (ssRNA)
RNA: GGGAGUUCUACAGUCCGACGAUCGCUGUCCCAUGCAGUCACCGUGAACGCCACCUGCUCGGAGGGGACCUGCAGCUCCCGGGUGGCGAAGACUGUCCCAUCUGCCCCAACUUUGAAGUCCAUGCUGUUGGUCUCAUAUUGUGUCAACAGAGGAUUGAGCAUCA
B8: chr6:13577978:13577979:-_ENSMUSG00000042742_ENSMUST00000045235|mus_hu|FALSE|FALSE (ssRNA)
RNA: GGGAGUUCUACAGUCCGACGAUCAAAAAGAAUUAUCACCAAUUACAAAAAGUUCAGUAAAUAUUGGAUCAUCAGACAAAAAAGGAACAUAAAAUGACUUUCUGUAACAUCACAAUUUUAGUUAGAAAAAAGAAAAAGAUAAGUCAACAGAGGAUUGAGCAUCA
B9: chr4:95690885:95690886:+_ENSMUSG00000028572_ENSMUST00000156910|mus_mus|mus_mus_mus_hu_False|8_78 (ssRNA)
RNA: GGGAGUUCUACAGUCCGACGAUCUUUAGAAAAUGUUAAAUACCAUGCUAAAAUAUUGUAAUUUUAAUAUUUUAUUUUACCAGAAGUCACAGGCAAGCAGACACUACAAGAAUAUAUGAAAAUGAAACAACAGUGUAUAACUGUCAACAGAGGAUUGAGCAUCA
B10: chr19:15271055:15271056:-_ENSG00000074181_ENST00000263388|hu_mus|FALSE|FALSE (ssRNA)
RNA: GGGAGUUCUACAGUCCGACGAUCAUAUAUAUUUUGUAAAAAAUAAUAAUAAUAAUAAGUUUGUUUAAAUGAAUUUGUCUCUAUACAAAAUGUAAAAAAGAAAAAAAUAAUAACUCACUCUUGUCAGAGUGUGAGACAAUGAGACAACAGAGGAUUGAGCAUCA
B11: chr11:31834330:31834331:+_ENSMUSG00000020300_ENSMUST00000109412|mus_mus|FALSE|FALSE (ssRNA)
RNA: GGGAGUUCUACAGUCCGACGAUCAUAAAGUUCAGAGUAAUAGAUAAUCAUUGUUUAUGCCCUGUAAAGAAGUGGAACCAAAUCAUCUGUAAACACGCUUGUCACACAAUCACAAGUAAAUAUUAGCAGAAUAACAAUUUCUUACAACAGAGGAUUGAGCAUCA
B12: chr3:169711627:169711628:+_ENSG00000008952_ENST00000337002|hu_hu|motif|central (ssRNA)
RNA: GGGAGUUCUACAGUCCGACGAUCUAAAAACAUACCCUUACAUGGUCUUAAUUUUAUGAAUUUAAGUGUUGAGAAAUAUCGGAAUAAUAAGUAACAAUUAAAAUAAAAUGUUUUAUUUGUAAAUUAUGUACAGAAUACACUUUACAACAGAGGAUUGAGCAUCA
B13: 13037762_13037882_4555_3pUTR_ENSMUSG00000029571_ENSMUST00000031556|mouse|control|control (ssRNA)
RNA: GGGAGUUCUACAGUCCGACGAUCUAAAAGGUACUCCUAUUUUAAAAACAUAUGAAUGAAACUAUCUUCUAAAAUAAGACGCAAUGUGUUAACAACCAGUUGAUUUAAGCACUUUAAAAGGCAGAAUGGAAAAGUCGGCACACCCAACAGAGGAUUGAGCAUCA
B14: chr7:7676484:7676485:-_ENSG00000106399_ENST00000223129|hu_mus|FALSE|FALSE (ssRNA)
RNA: GGGAGUUCUACAGUCCGACGAUCAAGUAUCACUUUUAAAAAAAGUUUAUAAAAAGGCUUAGUUGUAAACUGUCAUAAUAGAUUUACAAAAAAAUAUAUAUAUAUAAAAGAACAAAUUAAAUAUUAGAAAUUAUAGGAGUCGCUCAACAGAGGAUUGAGCAUCA
B15: chr11:99246628:99246629:-_ENSMUSG00000019761_ENSMUST00000103131|mus_mus|FALSE|FALSE (ssRNA)
RNA: GGGAGUUCUACAGUCCGACGAUCAUAGUUUGCAUCAGUAAGAAAGUUUAUUGAAAUUUAUUAGUAAAUGAGAAAUUAAUAAGUAAGUGAGAAAGUUUUCUUCUUUUUUCUCCACAAAAGAACACUUUCUGAUAGAUGAAAAGACAACAGAGGAUUGAGCAUCA

biological target: T1, UNK ZnF1-3; assay: nsRBNS (natural sequence RNA bind-n-seq); RBNS binding buffer (assumed for nsRBNS): 25 mM Tris pH 7.5, 150 mM KCl, 3 mM MgCl2, 0.01% Triton X-100, 500 ug/ml BSA, 20 U/ml SUPERase-In, 4 C; UNK is unkempt and MSI1 is Musashi-1; names of the RNAs are library labels; protein concentration not given here; high values mean tight binding

Point of comparison: B7, binding signal 0.755 enrichment R. Against it:
- B1 — higher, 1.14 enrichment R
- B2 — higher, 1.44 enrichment R
- B3 — higher, 0.999 enrichment R
- B4 — lower, 0.602 enrichment R
- B5 — higher, 1.77 enrichment R
- B6 — higher, 1.19 enrichment R
- B8 — higher, 3.59 enrichment R
- B9 — higher, 1.97 enrichment R
- B10 — higher, 4.58 enrichment R
- B11 — higher, 0.945 enrichment R
- B12 — higher, 5.94 enrichment R
- B13 — higher, 1.37 enrichment R
- B14 — higher, 21.9 enrichment R
- B15 — higher, 19.7 enrichment R
